# Results from PubChem BioAssay (NCI).
# Several values for one entry are separate records, joined by “and”; a condition that tells them apart may be missing. Equal values may be shown once. Compounds without any hit were thinned out: in the full panel of roughly 83,000, 20% have a hit.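 Cell lines were cultured in 96-well plates, exposed to a single compound concentration, and assessed for percent growth 48 hours later.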 Activity calls are given as the source filed them. The calls were made as follows: active = growth percent below 10; inactive = the rest.
# What was measured:
# TK-10 renal = assay: NCI-60 one-dose screen, 48 h (100 = growth as untreated, 0 = no growth, -100 = all killed); settings: 10 µM unless noted
# UACC-62 melanoma = assay: as above; settings: 10 µM unless noted
Compound,growth (TK-10 renal),growth (UACC-62 melanoma)
COc1ccc2c(c1)C(OC)C1c3c(cc4c(c3-2)OCO4)CCN1C (configuration not stated),-18.2% [100 µM] (active) and -91.5% [100 µM] (active),–
CC(C)(C)N/N=C(/Cc1nc2c3c(ccc2[nH]c1=O)C(=O)c1ccccc1C3=O)C(=O)NC1=C(Cl)C(=O)c2ccccc2C1=O,59.3% [100 µM] (inactive) and -41.1% [100 µM] (active),22.1% [100 µM] (inactive) and 1.57% [100 µM] (active)
O=Cc1ccc(-c2ccc(-c3ccc(CO)s3)o2)s1,-35% [100 µM] (active) and -93.3% [100 µM] (active),–
COC(=O)[C@]1(C)CCC[C@@]2(C)[C@@H]3C[C@@H]4[C@H]5C[C@@]3(CC[C@@H]21)C[C@@]45C,-88.2% [100 µM] (active) and -65.7% [100 µM] (active),-98.2% [100 µM] (active) and -85.1% [100 µM] (active)
Cc1ccc(/C=N/Nc2cc(C)c3cccc(C)c3n2)s1,-67.1% [100 µM] (active) and -100% [100 µM] (active),–
Cn1c(COC(=O)NC2CCCCC2)c(COC(=O)NC2CCCCC2)c2ccc3cc(Cl)c(Cl)cc3c21,-93.7% [100 µM] (active),-50.6% [100 µM] (active)
CC1(C)CCC[C@]2(C)[C@@H](C=O)C(C=O)=CC[C@@H]12,-6.19% [100 µM] (active) and -33.3% [100 µM] (active),-87.9% [100 µM] (active) and 4.13% [100 µM] (active)
C=CCO/N=C/c1cc(NC(=S)c2ccoc2C)ccc1Cl,-93.7% [100 µM] (active) and -93.1% [100 µM] (active),-98.8% [100 µM] (active) and -100% [100 µM] (active)
Cc1cc(O)c2c(c1)C(=O)C(c1c(C)cc3c(c1O)C(=O)C1OC1C3=O)=CC2=O (configuration not stated),-99.7% [100 µM] (active) and -86.5% [100 µM] (active),-91.9% [100 µM] (active) and -93.6% [100 µM] (active)
CC1=C(C2=C(C)C(=O)C(=O)c3cc(C)ccc32)c2ccc(C)cc2C(=O)C1=O,-100% [100 µM] (active),-92.5% [100 µM] (active) and -100% [100 µM] (active)
C=C1C(=O)OC2CC1C(OC(=O)/C=C/c1ccccc1)C/C(C)=C/CC/C(C)=C/CCC2(C)O (configuration not stated),-99.2% [100 µM] (active) and -83.5% [100 µM] (active),-95.6% [100 µM] (active) and -90.1% [100 µM] (active)
C=C(CO)C(=O)OC1CC(=C)C2CC(O)C(C)C2C2OC(=O)C(=C)C12 (configuration not stated),103% [100 µM] (inactive) and -92% [100 µM] (active),60.1% [100 µM] (inactive) and -100% [100 µM] (active)
C=C(C)C1CC2(C)C(C)CC(O)CC2C(OC(=O)C=C(C)C)C1O (configuration not stated),17.2% [100 µM] (inactive) and 48.8% [100 µM] (inactive),9.73% [100 µM] (active) and 41.9% [100 µM] (inactive)
COc1ccc2nc3c4c(nccc4c2c1)-c1ncccc1C3=O,-90.7% [50 µM] (active) and -100% [50 µM] (active),-95.8% [50 µM] (active) and -100% [50 µM] (active)
CCOc1cc2c(cc1O)/C(=N\OC)C[C@@H]1[C@@H]2CC[C@]2(C)[C@@H](O)CC[C@@H]12,-12.5% [100 µM] (active) and -99.5% [100 µM] (active),-31.9% [100 µM] (active) and -75.8% [100 µM] (active)
CCOc1ccc(NC(=O)/C(=N\N)C(C(=O)OC)c2nc3ccc(Cl)cc3[nH]c2=O)cc1 (configuration not stated),128% [100 µM] (inactive) and 85.6% [100 µM] (inactive),79.7% [100 µM] (inactive) and 57.3% [100 µM] (inactive)
Fc1cccc(F)c1C1SCc2nc3cc4ccccc4cc3n21 (configuration not stated),27% [100 µM] (inactive) and 34.3% [100 µM] (inactive),21.7% [100 µM] (inactive) and 19.9% [100 µM] (inactive)
CC1(C)CCC2(C(=O)O)C(O)CC3(C)C(=CCC4C5(C)CCC(OC6OCC(O)C(O)C6OC6OCC(O)C(O)C6OC6OCC(O)C(OC7OC(CO)C(O)C(O)C7O)C6O)C(C)(C)C5CCC43C)C2C1 (configuration not stated),116% [100 µM] (inactive) and 15.1% [100 µM] (inactive),97.8% [100 µM] (inactive) and 5.39% [100 µM] (active)
CC1=C(Cl)C[C@@H](/C(C)=C\Cl)O[C@@]1(O)C(Br)Br,101% [100 µM] (inactive) and -87.5% [100 µM] (active),70.8% [100 µM] (inactive) and -44.8% [100 µM] (active)
CC1=CC[C@@H]2[C@@H](CC[C@@]2(C)O)C(C)(C)[C@H]1CC[C@@H]1[C@@]2(C)CC[C@@H](O)C(C)(C)O[C@@H]2CC[C@]1(C)O,12.5% [100 µM] (inactive) and -92.2% [100 µM] (active),-81.4% [100 µM] (active) and -96.9% [100 µM] (active)
COc1ccc(OC)c(Cc2cnc3nc(N)nc(N)c3c2C)c1,27.5% [100 µM] (inactive) and -100% [100 µM] (active),1.25% [100 µM] (active) and -100% [100 µM] (active)
C=C1C(=O)OC2CC3(C)CCCC(C)C3=CC12 (configuration not stated),-100% [100 µM] (active) and -97% [100 µM] (active),-100% [100 µM] (active) and -93.9% [100 µM] (active)
O=C(/C=C/c1ccccc1)CCC1C(=O)c2ccccc2C1=O,105% [100 µM] (inactive) and 77.6% [100 µM] (inactive),41.6% [100 µM] (inactive) and 19.1% [100 µM] (inactive)
CN1CCc2cc3c(c4c2C1C(O)c1ccccc1-4)OCO3 (configuration not stated),9.4% [100 µM] (active) and -86.5% [100 µM] (active),-88.3% [100 µM] (active) and -88.4% [100 µM] (active)
CC1(C=O)CCC23COC4(CCC5C6(C)CCC(OC7OCC(OC8OC(CO)C(O)C(OC9OC(CO)C(O)C(O)C9O)C8OC8OCC(O)C(O)C8O)C(O)C7OC7OC(CO)C(O)C(O)C7O)C(C)(C)C6CCC5(C)C4(C)CC2O)C3C1 (configuration not stated),-87.3% [100 µM] (active) and -69.8% [100 µM] (active),–
COc1ccc2c(c1)C(N)=C(c1ccccc1)C2=O,99.7% [100 µM] (inactive) and 3.68% [100 µM] (active),80.5% [100 µM] (inactive) and 28.2% [100 µM] (inactive)
Cc1c2c(c(C)c3c[n+](C)ccc13)Oc1ccccc1O2,-2.16% [100 µM] (active) and -100% [100 µM] (active),-77.7% [100 µM] (active) and -100% [100 µM] (active)
COc1c(/C=C/C=O)cc2c(c1OC)OCO2,-2.29% [100 µM] (active) and -52.3% [100 µM] (active),-90.2% [100 µM] (active) and -97.4% [100 µM] (active)
